From the supplement of paper PMC7156485
± gives the standard deviation of the averaged measurements.

Columns and labels:
Details in all cases: concentration: 10 µM; 24 h
HCC1569 [1] = assay: cell number relative to DMSO (% of DMSO); higher = more cells (less growth inhibition / toxicity)
Procedure, shortened: (§1)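 Compounds were applied at 10 µM for 24 h at 37 °C, in triplicate, to HCC1569 and TDF cells. The cells were then fixed and stained for H1.0, and nuclei were counterstained with DAPI. Nuclear H1.0 intensity or cell number is reported relative to the plate control as a percent, taking the median of replicates. Smoothing for positional effects was applied to HCC1569 values only.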

TDF [2] = assay: as above
Procedure, shortened: as §1

TDF [3] = assay: H1.0 immunofluorescence intensity relative to DMSO (% of DMSO); higher = stronger H1.0 induction, active = 120 or more
Procedure, shortened: as §1

HCC1569 [4] = assay: H1.0 immunofluorescence intensity relative to DMSO (% of DMSO); higher = stronger H1.0 induction, active = 140 or more
Procedure, shortened: as §1
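For H1.0 immunofluorescence intensity relative to DMSO in this document: TDF is a line of transformed human dermal fibroblasts of mesenchymal origin.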
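For cell number relative to DMSO in this document: TDF denotes transformed human dermal fibroblasts of mesenchymal origin.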

Compound	cell number (HCC1569 [1])	cell number (TDF [2])	H1.0 immunofluorescence intensity (TDF [3])	H1.0 immunofluorescence intensity (HCC1569 [4])
CCCCCCC(C(C)O)n1cnc2c(N)ncnc21.Cl (stereo not drawn) [erythro-9-(2-Hydroxy-3-nonyl)adenine hydrochloride]	104	108	90.1 (inactive)	88.6 (inactive)
CCCCCCCCCCCCCCCCCC(=O)O [Octadecanoic acid]	102	101	104 (inactive)	95.3 (inactive)
Cl.Cl.NCCSSCCN [Cystamine dihydrochloride]	97.5	107	93.4 (inactive)	101 (inactive)
COc1cc(O)c2c(c1)oc(=O)c1c3cc(O)c(O)cc3oc21 [Wedelolactone]	91.7	74.8	101 (inactive)	91.6 (inactive)
Cc1ccc(C(=CCN2CCCC2)c2ccccn2)cc1.Cl [Triprolidine hydrochloride]	106	105	97.5 (inactive)	90 (inactive)
COC(=O)C1=C(C)NC(C)=C(C(=O)OCC(C)C)C1c1ccccc1[N+](=O)[O-] (stereo not drawn) [Nisoldipine]	94.9	104	89.9 (inactive)	116 (inactive)
N#CC(=Cc1ccc(O)c(O)c1)C(=O)NCc1ccccc1 [Tyrphostin AG 490]	94.5	107	88.7 (inactive)	99.7 (inactive)
O=C(O)c1cc(-c2ccc(F)cc2F)ccc1O [Diflunisal]	102	100	96.1 (inactive)	115 (inactive)
CCn1cc(C(=O)O)c(=O)c2cc(F)c(N3CCN(C)CC3)cc21.CS(=O)(=O)O.O.O [Pefloxacine mesylate dihydrate]	103	111	96.4 (inactive)	109 (inactive)
NCC1OC(OC2C(CO)OC(OC3C(O)C(N)CC(N)C3OC3OC(CN)C(O)C(O)C3N)C2O)C(N)C(O)C1O (stereo not drawn) [Neomycin]	99.58 ± 0.33	93.4 ± 5.1	100 (inactive)	91.8 (inactive)
CC(=O)OC1C(C)OC(Oc2c(-c3ccc(O)cc3)oc3cc(O)cc(O)c3c2=O)C(O)C1OC(C)=O (stereo not drawn) [RSK Inhibitor, SL0101]	97.7	92.8	102 (inactive)	107 (inactive)
O=C1NC(=O)C(c2cn(CCCO)c3ncccc23)=C1c1cnccn1 [GSK-3b Inhibitor XI]	106	119	88.7 (inactive)	116 (inactive)
CN(C)C(=O)COC(=O)Cc1ccc(OC(=O)c2ccc(N=C(N)N)cc2)cc1.CS(=O)(=O)O	99.4	115	91.2 (inactive)	98.5 (inactive)
CC(C)=CCCC(C)=CCCC(C)=CCSc1ccccc1C(=O)O [Farnesylthiosalicylic acid]	93.9	99.9	90.7 (inactive)	94.5 (inactive)
c1ccc2c(-c3ccncc3)c[nH]c2c1 [Rho Kinase Inhibitor III, Rockout]	105	106	86.9 (inactive)	118 (inactive)
COC(=O)C1=C(C)NC(C)=C(C(=O)OCCN2CCN(C(c3ccccc3)c3ccccc3)CC2)C1c1cccc([N+](=O)[O-])c1 (stereo not drawn) [Manidipine]	106	109	90.4 (inactive)	111 (inactive)
CCCCCC=CCC=CCC(O)C=CC=CCCCC(=O)O (stereo not drawn)	102	90.4	96.8 (inactive)	101 (inactive)
COc1cc2c(c(OC)c1OC)-c1c(cc3c(c1OC)OCO3)C[C@H](C)[C@@](C)(O)C2	97.6	95.4	96.3 (inactive)	101 (inactive)
C=CC[N+]1(C2CC3C4CCC5CC(O)C(N6CCOCC6)CC5(C)C4CCC3(C)C2OC(C)=O)CCCC1.[Br-] (stereo not drawn) [Rocuronium bromide]	107	104	99.6 (inactive)	99.4 (inactive)
COc1ccc(S(=O)(=O)Nc2cc(Cl)cc(Cl)c2OC)cc1N1CCNCC1.Cl	100	100	93.4 (inactive)	99.9 (inactive)
O=S(=O)(c1cccc2cnccc12)N1CCCNCC1	107	102	88 (inactive)	98.2 (inactive)
CC(CCc1ccc(O)cc1)NCCc1ccc(O)c(O)c1.Cl (stereo not drawn) [Dobutamine hydrochloride]	101	95.7	85.4 (inactive)	91 (inactive)
